From the antibiotic and cytotoxicity screens of Wong et al. (2023)
The whole screen tested about 39,000 compounds, of which about 3,300 (8.5%) were called active. For the sample, actives were picked, then their nearest neighbours and some compounds at random.

system: HepG2; assay: cytotoxicity call (relative viability < 0.9); settings: 10 µM

Row | SMILES | cytotoxicity call
1 | Cc1noc(C)c1S(=O)(=O)Nc1cccc2c1O[C@H](CN(C)S(C)(=O)=O)[C@H](C)CN([C@H](C)CO)C2=O | inactive
2 | C[C@H]1CN([C@@H](C)CO)C(=O)c2cc(NS(=O)(=O)c3cn(C)cn3)ccc2O[C@@H]1CN(C)CC1CC1 | inactive
3 | C[C@H](CO)N1C[C@H](C)[C@H](CN(C)S(=O)(=O)c2cccc(F)c2)Oc2ncc(Br)cc2C1=O | inactive
4 | Cc1[nH]c(=O)[nH]c(=O)c1CCC(=O)O | inactive
5 | CO[C@@H]1[C@@H](O[C@@H]2O[C@H](C)[C@@H](O[C@H]3C[C@@](C)(O)[C@@H](O)[C@H](C)O3)[C@H](N(C)C)[C@H]2O)[C@@H](CC=O)C[C@@H](C)[C@@H](O[C@H]2CC[C@H](N(C)C)[C@@H](C)O2)/C=C/C=C/CC(C)OC(=O)C[C@H]1OC(C)=O (stereo not given in full) | inactive
6 | C[C@@H]1CN([C@@H](C)CO)S(=O)(=O)c2ccc(C#Cc3ccc(F)cc3)cc2O[C@@H]1CN(C)S(=O)(=O)c1ccc(F)cc1 | inactive
7 | CO[C@@H]1CN(C)C(=O)c2ccc(NC(=O)C3CC3)cc2OC[C@@H](C)N(C(=O)C2CCOCC2)C[C@H]1C | inactive
8 | C[C@H]1CN([C@@H](C)CO)S(=O)(=O)c2ccc(-c3cccc(F)c3)cc2O[C@H]1CN(C)S(C)(=O)=O | inactive
9 | C=CCOC(=O)[C@H]1[C@@H]2C(=O)O[C@@H](c3ccccc3)[C@@H](c3ccccc3)N2[C@@H](c2ccc(OCCOC(=O)[C@H]3C[C@H]4C(=O)N[C@@H](CCCC[N+](C)(C)C)C(=O)N4[C@H]3c3ccc(O)cc3)cc2)[C@]12C(=O)Nc1ccc(I)cc12 | inactive
10 | COc1ccc(S(=O)(=O)N(C)C[C@@H]2OCCCC[C@@H](C)Oc3ccc(NC(=O)CCC(F)(F)F)cc3C(=O)N([C@H](C)CO)C[C@H]2C)cc1 | inactive
11 | C[C@H](CO)N1C[C@H](C)[C@@H](CN(C)S(=O)(=O)c2cn(C)cn2)OCc2ccccc2-c2c(n(C)c3ccccc23)C1=O | inactive
12 | C[C@@H]1CCCCO[C@H](CN(C)C(=O)NC2CCCCC2)[C@H](C)CN([C@@H](C)CO)C(=O)c2cc(NC(=O)c3ccccc3)ccc2O1 | inactive
13 | CC[C@H]1OC(=O)[C@H](C)[C@@H](O[C@H]2C[C@@](C)(OC)[C@@H](O)[C@H](C)O2)[C@H](C)[C@@H](O[C@@H]2O[C@H](C)C[C@H](N(C)C)[C@H]2O)[C@](C)(OC)C[C@@H](C)C(=O)[C@H](C)[C@@H](O)[C@]1(C)O | inactive
14 | C[C@@H]1CN([C@@H](C)CO)C(=O)c2cccc(NS(=O)(=O)c3ccc(F)cc3)c2O[C@@H]1CN(C)C(=O)Nc1ccc(C(F)(F)F)cc1 | active
15 | C[C@H]1CN([C@@H](C)CO)C(=O)c2cc(C#CC3(O)CCCC3)cnc2O[C@H]1CN(C)S(=O)(=O)c1cccc(F)c1 | inactive
16 | CCCCCCCCCCCCCCCCCC(=O)NCCCCOn1c(CCCC)nc2c(N)nc3ccccc3c21 | inactive
17 | Cc1noc(C)c1NC(=O)N(C)C[C@@H]1Oc2ccc(NC(=O)c3ccncc3)cc2CC(=O)N([C@H](C)CO)C[C@@H]1C | inactive
18 | C[C@H](CO)N1C[C@H](C)[C@H](CN(C)Cc2ccc(C(=O)Nc3ccccc3N)cc2)Oc2ccc(NS(=O)(=O)c3cn(C)cn3)cc2C1=O | inactive
19 | C[C@@H]1CN([C@H](C)CO)C(=O)c2cccc(NC(=O)Nc3ccc(C(F)(F)F)cc3)c2O[C@H]1CN(C)Cc1ccc(C(=O)Nc2ccccc2N)cc1 | inactive
20 | CCO[C@@H]1OC(C(=O)N2CCN(Cc3ccc4c(c3)OCO4)CC2)=C[C@H](C)[C@H]1CCCOC(=O)NCCCCCC(=O)NO | inactive
21 | CC(C)N1C[C@H](C)[C@@H](CN(C)Cc2ccccc2Cl)Oc2c(NC(=O)c3ccncc3)cccc2C1=O | inactive
22 | C[C@H]1CN([C@@H](C)CO)C(=O)c2cccc(NS(=O)(=O)c3ccc(F)cc3)c2O[C@H]1CN(C)S(C)(=O)=O | inactive

Row | SMILES | cytotoxicity call
23 | O=C(/C=C/c1cccc(-c2cn(CC[C@@H]3OC(=O)[C@H](Cc4ccccc4)N4CC5=CC(=O)[C@H](C6CC6)[C@H]5[C@H]34)nn2)c1)NO | inactive
24 | Cc1ccc(S(=O)(=O)Nc2ccc3c(c2)C(=O)N([C@H](C)CO)C[C@@H](C)[C@H](CN(C)C(=O)Nc2cccc4ccccc24)OCCCC[C@@H](C)O3)cc1 | active
25 | C[C@@H]1CN([C@H](C)CO)C(=O)c2cc(C3=CCCC3)cnc2O[C@@H]1CN(C)S(=O)(=O)c1cn(C)cn1 | inactive
26 | C[C@@H]1CN([C@H](C)CO)C(=O)c2cc(NC(=O)Nc3ccc(C(F)(F)F)cc3)ccc2O[C@@H](C)CCCCO[C@H]1CN(C)C(=O)c1ccccc1 | inactive
27 | CCC(=O)N1C[C@]2(C1)CN([C@H](CO)c1c2c2ccc(cc2n1C)OC)C(=O)CN1CCOCC1 | inactive
28 | CC(C)NC(=O)N(C)C[C@H]1OCc2cn(nn2)CCCC(=O)N([C@@H](C)CO)C[C@@H]1C | inactive
29 | C[C@@H]1CCCCO[C@H](CN(C)CC2CCCCC2)[C@H](C)CN([C@H](C)CO)C(=O)c2cc(NC(=O)Nc3cccc4ccccc34)ccc2O1 | active
30 | O=C(C[C@@H]1C[C@H]2c3cc(NC(=O)c4ccc5c(c4)OCO5)ccc3O[C@H]2[C@@H](CO)O1)NCc1ccc(Oc2ccccc2)cc1 | inactive
31 | Cc1ccc(S(=O)(=O)N(C)C[C@H]2OCCCC[C@@H](C)Oc3ccc(NC(=O)Cc4ccccc4)cc3C(=O)N([C@@H](C)CO)C[C@@H]2C)cc1 | inactive
32 | C[C@H]1CN([C@@H](C)CO)C(=O)Cc2cc(NC(=O)Nc3ccc(C(F)(F)F)cc3)ccc2O[C@@H]1CN(C)C(=O)Nc1ccc2c(c1)OCO2 | inactive
33 | Cc1ccc(S[C@]2(C(=O)NCCCN(C)C)CC(=O)N(Cc3cc(C(F)(F)F)cc(C(F)(F)F)c3)[C@@H]2c2ccc(CO)cc2)cc1 | inactive
34 | CN1CCN(C(=O)C[C@H]2CC[C@@H]3[C@H](COC[C@@H](O)CN3Cc3ccc(Oc4ccccc4)cc3)O2)CC1 | active
35 | O=C(O)CCN1C(=O)NC2(CCCC2)C1=O | inactive
36 | C[C@]1(C(=O)NCC(F)(F)F)c2ccccc2C(=O)N(Cc2cc(F)cc(C(F)(F)F)c2)[C@H]1c1ccc(CO)cc1 | inactive
37 | C[C@@H]1CN([C@H](C)CO)C(=O)c2cc(NS(=O)(=O)c3ccc(Cl)cc3)ccc2O[C@@H](C)CCCCO[C@@H]1CN(C)C(=O)NC1CCCCC1 | active
38 | C[C@@H]1CN([C@H](C)CO)C(=O)Cc2cc(NC(=O)CCC(F)(F)F)ccc2O[C@H]1CN(C)Cc1ccc(C(=O)Nc2ccccc2N)cc1 | inactive
39 | O=C(C[C@@H]1C=C[C@@H](NC(=O)CN2CCOCC2)[C@@H](CO)O1)NCCc1ccccc1 | inactive
40 | C[C@@H]1CCCCO[C@@H](CN(C)CC2CC2)[C@H](C)CN([C@H](C)CO)C(=O)c2cc(NC(=O)Nc3ccccc3)ccc2O1 | inactive
41 | O=c1c(-c2ccc(O)cc2)coc2c([C@H]3O[C@H](CO)[C@@H](O)[C@H](O)[C@H]3O)c(O)ccc12 | inactive
42 | C[C@@H]1CN([C@H](C)CO)C(=O)c2cccc(NC(=O)c3ccc(-c4nccs4)cc3)c2O[C@@H]1CN(C)Cc1ccccc1 | inactive
43 | COc1ccc(S(=O)(=O)Nc2cccc3c2O[C@H](CN(C)Cc2ccc(-c4ccccc4)cc2)[C@@H](C)CN([C@H](C)CO)C3=O)cc1 | active
44 | [N-]=[N+]=Nc1ccccc1C[C@@]1(C(=O)N2CCCCC2)N=C(c2ccc(OCCCO)cc2)O[C@@H]1c1ccccc1 | inactive

Row | SMILES | cytotoxicity call
45 | COc1cccc(C)c1NC(=O)O[C@H]1[C@H](OC(=O)Nc2ccccc2-c2ccccc2)[C@H](OC(=O)Nc2ccccc2-c2ccccc2)[C@@H](OC)O[C@@H]1CO | inactive
46 | COc1cccc(S(=O)(=O)N2C[C@H](O)COC[C@@H]3O[C@H](CC(=O)N4CCN(C)CC4)CC[C@H]32)c1 | inactive
47 | COc1ccccc1NC(=O)N(C)C[C@H]1OCc2ccccc2-c2c(n(C)c3ccccc23)C(=O)N([C@H](C)CO)C[C@@H]1C | inactive
48 | CC(C)NC(=O)N[C@@H]1CC[C@@H](CCN)O[C@@H]1CO | inactive
49 | C[C@@H]1CN([C@H](C)CO)C(=O)c2cc(NS(=O)(=O)c3ccc(Cl)cc3)ccc2O[C@@H](C)CCCCO[C@@H]1CN(C)S(=O)(=O)c1ccccc1 | inactive
50 | Nc1cccc(-c2cccs2)c1 | inactive
51 | COc1ccc(-n2cc(C(=O)NO)nn2)cc1 | active
52 | CN(C)CCC=C1c2ccccc2Sc2ccc(Cl)cc21.Cl | active
53 | OCCCn1cnnc1 | inactive
54 | O=C(C[C@@H]1CC[C@H]2[C@@H](COC[C@@H](O)CN2S(=O)(=O)c2ccccc2F)O1)NCc1ccccc1Cl | inactive
55 | COc1ccc(NC(=O)Nc2ccc3c(c2)C(=O)N([C@H](C)CO)C[C@@H](C)[C@H](CN(C)C(=O)Cc2ccccc2)OCCCC[C@H](C)O3)cc1 | inactive
56 | O=C1CCc2cc(OCCCCc3nnnn3C3CCCCC3)ccc2N1 | inactive
57 | CC(C)NC(=O)N(C)C[C@H]1OCc2cnnn2CCCC(=O)N([C@H](C)CO)C[C@H]1C | inactive
58 | C[C@H]1CN([C@@H](C)CO)C(=O)Cc2cc(NS(=O)(=O)c3ccccc3)ccc2O[C@@H]1CN(C)Cc1ccc(-c2ccccc2)cc1 | inactive
59 | Cc1noc(C)c1S(=O)(=O)Nc1ccc2c(c1)C(=O)N([C@H](C)CO)C[C@H](C)[C@H](CN(C)C(=O)Nc1cccc3ccccc13)OCCCC[C@@H](C)O2 | inactive
60 | Cc1c(C(=O)Nc2ccc(Oc3ccnc4cc(OCC(C)(C)O)ccc34)c(F)c2)c(=O)n(-c2ccccc2)n1C | inactive
61 | C[C@@H]1CN([C@H](C)CO)C(=O)c2cc(NC(=O)Nc3ccc(C(F)(F)F)cc3)ccc2O[C@@H]1CN(C)C(=O)Nc1ccc2c(c1)OCO2 | inactive
62 | C[C@@H]1CN([C@H](C)CO)C(=O)c2cc(NC(=O)CCCN(C)C)ccc2O[C@@H](C)CCCCO[C@H]1CN(C)Cc1ccc(C(F)(F)F)cc1 | inactive
63 | C[C@@H]1CCCCO[C@@H](CN(C)Cc2ccc(C(F)(F)F)cc2)[C@@H](C)CN([C@@H](C)CO)C(=O)c2cc(NS(=O)(=O)c3cn(C)cn3)ccc2O1 | inactive
64 | COc1ccc(Sc2ccc(N(C(=O)c3ccccc3Cl)C(=O)c3ccccc3Cl)cc2C#N)cc1 | active
65 | C[C@@H]1CCCCO[C@@H](CN(C)S(=O)(=O)c2cccs2)[C@@H](C)CN([C@@H](C)CO)C(=O)c2cc(NC(=O)Nc3ccc(F)cc3)ccc2O1 | inactive
